Measured values: PubChem BioAssay AID1946 (Johns Hopkins Ion Channel Center, 2009)
About 180 (7.5%) of roughly 2,400 compounds were called active. What follows is part of a selection rich in actives, with near analogues and random picks from the rest. Unmarked numbers belong to inactive results.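 The calls were made as follows: active = readout below zero, meaning a drop past 3 SD under the dofetilide-free negative control mean; inactive = the rest.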

target: Potassium voltage-gated channel subfamily KQT member 2 (Rattus norvegicus) (UniProt O88943); experiment: KCNQ2 blockade in CHO cells – cell-based, FluxOR thallium flux, counter-screen for hERG block protector project, confirmation (AID 1946); conditions: FluxOR thallium flux fluorescence, at 10 µM, active compounds read low, zero marks the 3-SD hit cutoff
Sequence (O88943 whole entry, looked up): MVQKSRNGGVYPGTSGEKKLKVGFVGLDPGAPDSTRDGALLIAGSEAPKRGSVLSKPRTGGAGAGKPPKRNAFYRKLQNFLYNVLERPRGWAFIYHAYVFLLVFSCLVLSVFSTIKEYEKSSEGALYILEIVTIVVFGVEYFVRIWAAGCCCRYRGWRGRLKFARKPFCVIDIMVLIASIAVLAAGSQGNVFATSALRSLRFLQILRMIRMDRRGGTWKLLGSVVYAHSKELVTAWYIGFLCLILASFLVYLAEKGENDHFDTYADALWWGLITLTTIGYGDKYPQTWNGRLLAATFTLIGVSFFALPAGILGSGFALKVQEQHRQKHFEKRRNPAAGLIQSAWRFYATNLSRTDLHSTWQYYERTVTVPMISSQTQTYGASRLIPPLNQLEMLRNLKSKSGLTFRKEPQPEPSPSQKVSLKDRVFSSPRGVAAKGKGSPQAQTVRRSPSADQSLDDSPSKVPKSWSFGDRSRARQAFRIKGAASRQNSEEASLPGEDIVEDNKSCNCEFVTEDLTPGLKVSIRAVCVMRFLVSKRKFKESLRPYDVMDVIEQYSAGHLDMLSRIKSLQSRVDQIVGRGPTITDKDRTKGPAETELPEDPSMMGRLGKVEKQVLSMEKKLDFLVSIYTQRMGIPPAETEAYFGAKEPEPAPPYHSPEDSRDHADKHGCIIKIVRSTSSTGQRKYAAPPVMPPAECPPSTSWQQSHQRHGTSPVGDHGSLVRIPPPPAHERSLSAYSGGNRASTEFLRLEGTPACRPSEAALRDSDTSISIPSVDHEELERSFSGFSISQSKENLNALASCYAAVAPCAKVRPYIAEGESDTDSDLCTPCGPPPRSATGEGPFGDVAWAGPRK

Row | Structure (SMILES) | activity change vs negative control
1 | O=C(Nc1ccc(N2CCOCC2)cc1)c1ccc(S(=O)(=O)N2CCCCC2)cc1 | 10.5%
2 | Cc1cccc(C(=O)NC(=S)NNC(=O)c2ccc(Cl)cc2)c1 | -7.1% (active)
3 | S=c1nc(SCc2ccccc2)[nH]c2ccccc12 | 95.4%
4 | CCC1(C)Cc2c(sc3nc(SC)[nH]c(=S)c23)CO1 (centres undefined) | 131%
5 | O=c1c2ccccc2[nH]c(=S)n1CCc1ccccc1 | 33.3%
6 | O=C1c2ccccc2NC(c2ccc(Br)s2)N1O (centres undefined) | 92.4%
7 | O=C(COc1ccc(Cl)cc1)N1CCN(Cc2ccc3c(c2)OCO3)CC1 | 22.9%
8 | O=C(NC(=S)Nc1ccccc1N1CCCCC1)c1cccs1 | 0% (active)
9 | CC1Cc2ccccc2N1C(=S)NC(=O)c1cccc(Br)c1 (centres undefined) | 143%
10 | NC(=O)c1cccc(N=Cc2cc(Cl)cc(Cl)c2O)c1 | 43.3%
11 | S=c1nc(Cc2ccc(Cl)cc2)[nH]c2ccccc12 | 51.9%
12 | CCCCCn1c(=S)[nH]c2ncccc2c1=O | 48.4%
13 | Cn1c(O)c(N=Nc2nc(-c3ccccc3)cs2)c2ccccc21 | 90.8%
14 | CCCn1c(SCN2C(=O)c3ccccc3C2=O)nc2cc(Cl)ccc2c1=O | 50.5%
15 | COC(=O)CNC(=S)NC(=O)c1ccc(C(C)(C)C)cc1 | 1.6%
16 | O=C(NC(=S)NCCc1ccccc1)c1cccc(Cl)c1 | 5.4%
17 | O=c1cc(-c2c(F)c(F)c(F)c(F)c2F)oc2ccccc12 | 41.6%
18 | O=C1CSC(=S)N1/N=C/c1cc(Br)ccc1O | 21.5%
19 | O=C(CCN1C(=O)/C(=C\C=C\c2ccccc2)SC1=S)Nc1cccc(C(=O)O)c1 | 0.8%
20 | C/C(=N\NC(N)=S)c1ccncc1 | 19.1%
21 | CCn1c(=S)[nH]c2c(c1=O)C(C)(C)Cc1ccccc1-2 | 49.8%
22 | C=CCN(c1ccc(Cl)cc1)S(=O)(=O)c1cccc(C(=O)O)c1 | 26.2%

Row | Structure (SMILES) | activity change vs negative control
23 | O=c1c2[nH]c3ccccc3c2nc2n1CCCS2 | 30.9%
24 | Cn1c(=S)[nH]c2scc(-c3cccs3)c2c1=O | 93.4%
25 | Cc1ccc(-n2nc3ccc(N)cc3n2)c(C)c1 | -14.5% (active)
26 | COc1cccc2sc(Nc3nnc(-c4ccc(F)cc4)o3)nc12 | 69.1%
27 | CC(/C=C1\SC(=S)N(NS(=O)(=O)c2ccccc2)C1=O)=C\c1ccccc1 | 47.5%
28 | CCN(CC)C(=S)NC(=O)c1ccc(Cl)cc1Cl | 32%
29 | O=C1NC(=O)/C(=C/c2cc3c(cc2Br)OCO3)S1 | -0.8% (active)
30 | COc1cccc(OCC(=O)NNC(=O)C(=O)Nc2ccc(OC)cc2OC)c1 | 43.2%
31 | O=C(NC(=S)N1CCCc2ccccc21)c1ccc(Br)cc1 | 49.6%
32 | O=C(O)CSc1nc2ccccc2nc1Cc1ccccc1F | 29.1%
33 | CCOc1ccc(NC(=S)NC(=O)c2ccco2)cc1 | 37.5%
34 | O=C(COc1ccc(Br)cc1Br)NC(=S)N1CCCc2ccccc21 | -2.3% (active)
35 | O=C(/C=C/c1ccccc1)Nc1ccc(S(=O)(=O)N2CCOCC2)cc1 | 2%
36 | COc1ccc(Cn2c(O)cc(=O)[nH]c2=O)cc1 | 1.4%
37 | CCc1ccc(NC(=O)C(=O)NNC(=O)c2ccc(OC)cc2)cc1 | 122%
38 | CSC(=S)N/N=C/c1ccccc1 | 71%
39 | COc1ccc(-n2nc(C(=O)NCC(=O)NCc3ccc(F)cc3)c3ccccc3c2=O)cc1OC | 12.7%
40 | CC(C)Oc1cccc(C(=O)NC(=S)N2CCN(c3ccc(C(F)(F)F)cc3[N+](=O)[O-])CC2)c1 | 11.4%
41 | COc1ccc(C(=O)CC(=O)C(=O)Nc2ccccc2C(F)(F)F)cc1 | 36.8%
42 | O=C(Nc1ccsc1C(=O)O)c1ccccc1Cl | 14.8%
43 | CC(=O)/C=C1/C(=O)Nc2ccccc21 | -4.4% (active)
44 | Cc1cc(C)c(-c2cc(NC(=O)COC(=O)c3ccc(NC(=O)CC#N)cc3)n(-c3ccccc3)n2)cc1C | 7.4%

Row | Structure (SMILES) | activity change vs negative control
45 | CCC(C)N(C(=O)CSc1nnc(NC(C)C)s1)C1CCS(=O)(=O)C1 (centres undefined) | -0.9% (active)
46 | Cn1c(=O)cc(-c2ccccc2)c2ccccc21 | 2.7%
47 | COc1ccc(C(=O)NNC(=O)C(=O)Nc2cccc3ccccc23)cc1 | 80.5%
48 | O=C(NN1C(=O)C2C(c3ccccc3)C=CC(c3ccccc3)C2C1=O)c1ccncc1 (centres undefined) | -13% (active)
49 | COc1ccc(-c2oc3ccccc3c(=O)c2OC(C)=O)cc1 | 38.6%
50 | O=C(NC(=S)Nc1nc2ccccc2s1)c1cccs1 | 38.4%
51 | O=C(c1csc(Nc2ccccc2Cl)n1)N1CCCC1 | 0%
52 | CCCN(CCC)C(=S)NC(=O)c1ccc(-c2ccccc2)cc1 | 106%
53 | Cc1ccc(-c2nc3ccccc3c(=O)n2O)cc1 | 29.3%
54 | CC(C)(C)NC(=O)C(=O)NNC(=O)c1cccc(Br)c1 | 40%
55 | O=[N+]([O-])c1ccc(-c2ccc(/C=N/n3cnnc3)o2)c(Br)c1 | 3.2%
56 | CCCCNC(=S)NNC(=O)c1ccc2c(c1)OCO2 | -2.9% (active)
57 | CSc1nc2sc3c(c2c(=S)[nH]1)CC(C)(C)OC3 | 95%
58 | O=c1c2cc(Cl)ccc2nc(-c2ccc(Cl)c(Cl)c2)n1O | 150%
59 | Cn1cc(CCC(=O)N2CCCC(Nc3ccc(F)cc3)C2)cn1 (centres undefined) | -2% (active)
60 | CCCOc1ccc(C(=O)NNC(=S)NC(=O)c2ccco2)cc1 | -4.6% (active)
61 | Cc1nc2ccccc2n1-c1ccccc1 | 19.5%
62 | Cn1c(=O)c2sccc2n(Cc2cccc(Br)c2)c1=O | 10.6%
63 | Cc1cc(N2C(=O)C(O)=C(C(=O)c3cccs3)C2c2ccccc2)no1 (centres undefined) | -1.4% (active)
64 | CC1Cc2ccccc2N1C(=S)NC(=O)C1(C)CC1(Cl)Cl (centres undefined) | 59.5%
